# According to PubChem BioAssay (EPA / NIEHS):
# Calls of active or inactive are those of the source. The calls were made as follows: active = hit-call score of the fitted dose curve at least 0.9, where 1 is the maximum; inactive = score below 0.9.
# Read-out: Cytochrome P450 (CYP1A2), CYP1A2 (gene 1544)
# Assay: LTEA_HepaRG_CYP1A2: Life Technologies and Expression Analysis (LTEA) Assay for Cytochrome P450 (CYP1A2) using HepaRG (AID 2283479);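 as to AC50: TaqMan qRT-PCR transcript level normalized to ACTB GAPDH and POLR2A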
# Details: mRNA level, 48 h; actives raise or lower the signal
# Experimental: LTEA_HepaRG is a cell based, multiplexed-readout assay that uses HepaRG, a human liver cell line, with measurements taken at 48 hours after chemical dosing on a 96-well plate.LTEA_HepaRG_CYP1A2 is one of 102 assay component(s) measured in the LTEA HepaRG cell culture assay. It is a marker of NR mediated metabolism.Data from the assay component LTEA_HepaRG_CYP1A2 was analyzed into 1 endpoint. This assay endpoint, LTEA_HepaRG_CYP1A2, was analyzed with bidirectional fitting relative to DMSO as the negative control and baseline of activity. Using a type of inducible reporter, measures of mRNA induction for gain or loss-of-signal activity can be used to understand regulation of transcription factor activity. To generalize the intended target to other relatable targets, this assay endpoint is annotated to the cyp intended target family, where the subfamily is xenobiotic metabolism.
# A total of 1060 chemcials from the ToxCast library were tested in eight-point concentration-response experiments. Cell culture and cytotoxicity assays were conducted at Thermo Fisher Scientific's Custom Services facility (Madison, WI). A single lot of human HepaRG cells (Thermo Fisher Scientific, Frederick, MD) was used for the cell culture experiments. 96-well format collagen type I coated plates of human HepaRG cells were prepared using established methods. Briefly, cryopreserved HepaRG cells were thawed, plated at a density of approximately 100,000 cells/well in HepaRG Thaw, Plate, and General Purpose media (HPRG770, Thermo Fisher Scientific), and incubated for 48 hours. 0.5% DMSO was selected as vehicle control to balance the requisite need of DMSO in HepaRG cultures to maintain differentiation (for example, baseline metabolism, proportions of hepatocytes vs. cholangiocytes), while enabling further hepatic receptor pathway activation (for example, PXR and CAR) in response to chemical exposure. 48 hours after plating, the culture medium was replaced with HepaRG Serum-Free Incudtion Media. Cells were exposed to each test chemical in duplicate and maintained in CO2 incubators for another 48 hours. Chemical plates were thawed to room temperature and 200x concentrations of treatment groups were prepared. 8-point conentration-reponse curves were made with the highest exposure at 100 uM, followed by half-log dilutions, all in 0.5% DMSO. Each test plate contained variouse controls, induction positive controls (1mM phenobarbital), cytotoxicity positive controls ([…] aflatoxin B1), vehicle controls (0.5% DMSO), and total lysis controls (0.5% DMSO). Cell morphology images were taken using an Essen IncuCyte FLR automated microscope, with six 96-well plates imaged in about 24 minutes. Images were captured and exported and JPEG files. Spent culture media was transfered to black-well plates for the LDH assay, and remaining media was sorted at -80 C for later use. Cells were treated with RLT buffer and frozen until shipped for gene expression analysis. Total RNA was isolated from the cell suspension in 75 uL of Buffer RLT (Qiagen, Germantown, MD 20874) by Quintiles/Expression Analysis (Durham, NC) using a custom isolation procedure. Total RNA from each plate well was transferred to a preamplification plate. Fluidigm's 96.96 Dynamic ArrayTM (Fluidigm, Amsterdam, the Netherlands) technology was used for gene expression analyses by quantitative reverse transcription polymerase chain reaction (qRT-PCR, performed by Quintiles/Expression Analysis, Durham, NC)89. Standard TaqManTM Assays (Applied Biosystems/ThermoFisher Scientific, Foster City, CA) were used to assess the expression of 93 genes selected based on their selectivity and sensitivity to important hepatic receptors known to be modulated by environmental chemicals; importance in human hepatocyte functionality; and hepatotoxicity. […]
Structure (SMILES),AC50,outcome
NC(=O)N(O)[C@@H]1C=C[C@H](Oc2cccc(Oc3ccc(F)cc3)c2)C1,21.2 µM (active),–
Cc1cc(C)c(O)c(C)c1,–,inactive
CCCCCCC(=O)O,50 µM (active),–
CN1CCN(c2ccccc2/C=C2\SCCN(c3ccc(Cl)c(Cl)c3)C2=O)CC1,4.69 µM (active),–
COCC(C)OCC(C)O (stereo not given),–,inactive
CC(=O)NC1(c2cccc(F)c2)CCN(CC[C@@]2(c3ccc(Cl)c(Cl)c3)CN(c3ccccc3)C(=O)CO2)CC1,–,inactive
CC[C@H](c1ccc(O)cc1)[C@@H](CC)c1ccc(O)cc1,–,inactive
Oc1cc2ccccc2c2ccccc12,22.4 µM (active),–
N#C[C@@H]1CC(F)(F)CN1C(=O)CNC1CC2CCC(C1)N2c1ncccn1 (stereo not given in full),64.4 µM (active),–
c1ccc2cc3c(ccc4ccccc43)cc2c1,1.99 µM (active),–
O=c1c(-c2ccc(O)cc2)coc2cc(O)ccc12,–,inactive
OCCC(F)(F)C(F)(F)C(F)(F)C(F)(F)C(F)(F)C(F)(F)C(F)(F)C(F)(F)F,–,inactive
CCCCOCCO,–,inactive
CCC(=C(c1ccc(O)cc1)c1ccc(OCCN(C)C)cc1)c1ccccc1,–,inactive
CN1CCC[C@H]1c1cccnc1,–,inactive
COCC(C)O (stereo not given),–,inactive
O=C(O)c1ccccc1C(c1ccc(O)cc1)c1ccc(O)cc1,–,inactive
CN(C)C=O,–,inactive
CC(C)(C)c1cccc(C(C)(C)C)c1O,–,inactive
OC1CCCCC1,–,inactive

Structure (SMILES),AC50,outcome
CC1=C(/C=C/C(C)=C/C=C/C(C)=C/C(=O)O)C(C)(C)CCC1,1.75 µM (active),–
CCCCCCCC(=O)O,–,inactive
C[C@@H]1C[C@H]2[C@@H]3CCC4=CC(=O)C=C[C@]4(C)[C@@]3(F)[C@@H](O)C[C@]2(C)[C@@]1(O)C(=O)COP(=O)(O)O,–,inactive
COC(=O)CCCCC(=O)OC,–,inactive
Oc1cccc(O)c1,–,inactive
NC(=O)N1C(=O)C(C(=O)c2cc(Cl)cs2)c2cc(F)c(Cl)cc21 (stereo not given),4.16 µM (active),–
CC(C)(C)CC(C)(C)c1ccc(O)c(-n2nc3ccccc3n2)c1,31.3 µM (active),–
OC1CCC(C2CCCCC2)CC1 (stereo not given),–,inactive
OCCC(F)(F)C(F)(F)C(F)(F)C(F)(F)C(F)(F)C(F)(F)F,–,inactive
CCc1ccc(CCOc2ccc(CC3SC(=O)NC3=O)cc2)nc1 (stereo not given),31.6 µM (active),–
O=C(OCCOCCOC(=O)c1ccccc1)c1ccccc1,68.9 µM (active),–
CCc1nn(C2CCCCC2)c2cc(C3(C#N)CCC(C(=O)O)CC3)ccc12 (stereo not given),91 µM (active),–
CCCCCCCCCCCCc1ccccc1S(=O)(=O)O,84.6 µM (active),–
CCCCC(CC)COC(=O)CCCCC(=O)OCc1ccccc1 (stereo not given),–,inactive
CCCCCCCCC(=O)O,–,inactive
CCN(CC)CCNc1ccc(CNC=O)c2sc3ccc(OC)cc3c(=O)c12,–,inactive
Cc1oc(-c2ccccc2)nc1CCOc1ccc(C[C@H](Nc2ccccc2C(=O)c2ccccc2)C(=O)O)cc1,27.2 µM (active),–
CCCCC(CC)COC(=O)CCCCC(=O)OCC(CC)CCCC (stereo not given),–,inactive
CCCCCCCCOC(=O)CCCCCCCCC(=O)OCCCCCCCC,29.9 µM (active),–
CCCCCCCCCCCCN1CCCC1=O,–,inactive
